Assay results as given in PubChem BioAssay (NCI).
About 83,000 compounds went through this panel and 20% of them were active in at least one assay; those are over-represented in the sample as a whole.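 Cells were grown in 96-well plates and exposed to the test compound at a single concentration for 48 hours; results are reported as percent growth, with values below 10 considered active.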 A number with no mark means an inactive call. Activity calls are given as the source filed them.

Key:
Experiment in all cases: NCI-60 one-dose screen, 48 h (100 = growth as untreated, 0 = no growth, -100 = all killed)
Settings in all cases: 10 µM unless noted
NCI-H226 lung = tested on: NCI-H226 lung
NCI-H322M lung = tested on: NCI-H322M lung
HOP-62 NSCLC = tested on: HOP-62 NSCLC
NCI-H460 lung = tested on: NCI-H460 lung
HOP-92 NSCLC = tested on: HOP-92 NSCLC
NCI-H522 lung = tested on: NCI-H522 lung
A549/ATCC NSCLC = tested on: A549/ATCC NSCLC
786-0 renal = tested on: 786-0 renal
COLO 205 colon = tested on: COLO 205 colon
DU-145 prostate = tested on: DU-145 prostate
K-562 leukemia = tested on: K-562 leukemia
MALME-3M melanoma = tested on: MALME-3M melanoma
MDA-MB-231 breast = tested on: MDA-MB-231 breast
RXF 393 renal = tested on: RXF 393 renal
SF-268 CNS = tested on: SF-268 CNS
SF-295 CNS = tested on: SF-295 CNS
SF-539 CNS = tested on: SF-539 CNS
UACC-257 melanoma = tested on: UACC-257 melanoma
M14 melanoma = tested on: M14 melanoma
NCI-H23 lung = tested on: NCI-H23 lung

| SMILES | growth (NCI-H226 lung) | growth (NCI-H322M lung) | growth (HOP-62 NSCLC) | growth (NCI-H460 lung) | growth (HOP-92 NSCLC) | growth (NCI-H522 lung) | growth (A549/ATCC NSCLC) | growth (786-0 renal) | growth (COLO 205 colon) | growth (DU-145 prostate) | growth (K-562 leukemia) | growth (MALME-3M melanoma) | growth (MDA-MB-231 breast) | growth (RXF 393 renal) | growth (SF-268 CNS) | growth (SF-295 CNS) | growth (SF-539 CNS) | growth (UACC-257 melanoma) | growth (M14 melanoma) | growth (NCI-H23 lung) |
| --- | --- | --- | --- | --- | --- | --- | --- | --- | --- | --- | --- | --- | --- | --- | --- | --- | --- | --- | --- | --- |
| COc1ccc(NC(=O)[C@H](C)N)cc1C(=O)Nc1cccc(C2CC(=O)c3c(cc(OC)c(OC)c3OC)O2)c1 (some centres not stated) | 85.5% | 96.9% | 113% | 96.9% | 69.4% | 81.7% | 93.4% | 91.1% | 115% | 86.6% | 75.8% | 105% | 87.3% | 92.8% | 81.5% | 119% | 89.3% | 107% | 110% |  |
| COc1ccc(/C=C/c2nc3ccccc3n3c(-c4ccc(Cl)cc4)nnc23)cc1 | 95% | 104% | 96.8% | 88.6% | 69.5% | 64.2% | 90.4% | 88.8% | 92.4% | 98.5% | 72.4% | 104% | 91.7% | 100% | 79.4% | 123% | 90.8% | 102% | 102% |  |
| COc1ccc2[nH]cc(-c3nnc(N)nc3-c3cn(C)c4ncc(Br)cc34)c2c1 | 91.7% | 77.9% | 70.2% | 83.1% | 6.98% (active) | 50.3% | 84.3% | 52.5% | 102% | 93% | 52.5% | 121% | 45.8% | 27.1% | 81.4% | 83.1% | 66.5% | 106% | 105% |  |
| Cn1cc(-c2cc3nc(-c4c[nH]c5ccc(Cl)cc45)cc(N)n3n2)c2ccccc21 | -33.8% (active) | -82% (active) | -72.3% (active) | -5.5% (active) | -76.5% (active) | -76.5% (active) | -75% (active) | -89% (active) | -87.4% (active) | -85.9% (active) | 1.64% (active) | -74.4% (active) | -56.2% (active) | -80.1% (active) | -44.9% (active) | -82.9% (active) | -87.9% (active) | -84.8% (active) | -89.6% (active) |  |
| C#CCOc1ccc(/C=N/Nc2nc(-c3cc4cc(Br)ccc4oc3=O)cs2)cc1OC | 29.8% | 77.8% | 51.7% | 43.4% | 45.5% | 34.3% | 49.5% | 50.8% | 88.1% | 69.1% | 58% | 59.4% | 36.3% | 58.1% | 59.6% | 24.2% | 25.1% | 86.4% | 79.4% |  |
| O=C(NNc1nc2cc(F)ccc2n2c(CN3CC4CNCC4C3)ccc12)c1ccncn1 (configuration not stated) | 7.23% (active) |  | 38.3% | 5.26% (active) |  |  | 17.8% | -2.41% (active) | 10% | 42.1% |  | 22.5% | 27.5% | 64.1% | 28.3% | 2.58% (active) | -10.3% (active) | 12.1% | -15.6% (active) | 30.7% |
| CC(=O)OCC1OC(OC2C(COC(C)=O)OC(n3cc(COc4ccc5ccc(=O)oc5c4)nn3)C(OC(C)=O)C2OC(C)=O)C(OC(C)=O)C(OC(C)=O)C1OC(C)=O (configuration not stated) | 101% | 103% | 103% | 108% | 94.4% | 71.3% | 112% | 96.4% | 116% | 108% | 92.1% | 101% | 101% | 90.5% | 91.8% | 113% | 100% | 112% |  |  |
| COc1ccc(/C=C/c2nc3ccccc3nc2Nc2cccc(C)c2)cc1 | 93.1% | 105% | 92.7% | 101% | 99.3% | 83% | 106% | 97.4% | 105% | 108% | 84.2% | 115% | 88.5% | 109% | 96.8% | 127% | 103% | 112% | 99.6% |  |
| Cc1cccc(Nc2nc3ccccc3nc2/C=C/c2ccc(F)cc2)c1 | 95.2% | 95.5% | 99.7% | 95.4% | 84.5% | 79.4% | 91.2% | 97.3% | 106% | 101% | 86.5% | 109% | 97.1% | 98% | 91% | 107% | 102% | 94.5% | 93.3% |  |
| CC1(C)CC[C@]2(C(=O)O)CC[C@]3(C)C(=CCC4[C@@]5(C)C[C@@H](O)[C@@H]6OC(c7ccco7)OC[C@@]6(C)C5CC[C@]43C)C2C1 (some centres not stated) | 50.6% | 30.1% | 43.1% | 19.8% | -1.27% (active) | 20.7% | 18.3% | 42.7% | -86.9% (active) | 29.1% | 21.2% | 9.79% (active) | 59.7% | 32.4% | 31.9% | 24.5% | 21.9% | 1.3% (active) | 23.3% |  |
| C#CCOc1cc(N(CC)CC)ccc1C(C(=O)NC(C)(C)C)N(C(=O)C1CCc2cc(F)ccc2O1)c1cc(C)cc(C)c1 (configuration not stated) | 33.3% | 66.6% | 52.4% | 30.4% | 9.21% (active) | 19.6% | 36.1% | 36.3% | 31.3% | 58.1% | 16.4% | 59.4% | 46.7% | 42.9% | 38.2% | 33.5% | 53.5% | 42.5% | 39.9% |  |
| COc1ccc(NC(=O)Nc2ccc(OCc3ccc(F)cc3)cc2)cc1 | 12.4% | 65.8% | 44.5% | 46% | 21.3% | 65.1% | 58.9% | 29.3% | 97.7% | 88.5% | 82.6% | 62.3% | 53.5% | 35% | 61.3% | 102% | 0.894% (active) | 85.9% | 77% |  |
| Cc1cc(C)cc(NC(=O)Cn2cc(COn3nnc4ccccc43)nn2)c1 | 101% | 99.3% | 115% | 114% | 117% | 95.6% | 107% | 101% | 117% | 111% | 102% | 108% | 106% | 122% | 116% | 110% | 99.6% | 101% | 106% |  |
| Cc1ccc(/C=C/c2n(Cc3ccc4ccccc4c3)c3ccccc3[n+]2Cc2ccc3ccccc3c2)cc1 | -27.4% (active) |  | -58.2% (active) | -77.4% (active) |  | -82.5% (active) | -53.4% (active) | -51.6% (active) | -64.8% (active) | -90.1% (active) | -25.6% (active) | -90.2% (active) | -47.3% (active) |  | -65.1% (active) | -98.5% (active) | -96.5% (active) | -71.5% (active) | -74.1% (active) | -92.4% (active) |
| COc1cc(-c2nc3ccc(C)cc3[nH]2)ccc1OCc1nnc(-c2ccc(Br)cc2)o1 | 57.5% | 65.6% | 48% | 31.3% | 18.8% | 8.24% (active) | 49.8% | -50.8% (active) | 3.01% (active) | 58.3% | 3.01% (active) | 45% | 12.9% | 25.2% | 54.8% | -54.1% (active) | -82.7% (active) | -15.4% (active) | 31.2% |  |
| CCOC(=O)C1=C(N)N(c2ccccc2)C2=C(C(=O)CC(C)(C)C2)C1c1ccc([N+](=O)[O-])cc1 (configuration not stated) | 88% | 97.9% | 99% | 89.8% | 106% | 79.2% | 91.5% | 93.7% | 101% | 106% | 83.7% | 120% | 97.4% | 101% | 106% | 96.2% | 94.3% | 112% |  |  |
